Shown are actives, neighbours in structure and some others; about 6.9% of the full set was active somewhere.
Vif-A3F inh: qHTS for Inhibitors of Vif-A3F Interactions: qHTS. HeLa A3F-eYFP + Vif (tagged APOBEC3F with the HIV-1 protein that degrades it), YFP fluorescence increase. Potency, µM (highest dose often 46.1 µM). hit rate 0.2% among 390,000. AID 602313, 2012; further: nearly all actives have a fitted effect of over 65% in size
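Fluorescence increase (Ex 488/Em 500-530) after overnight compound treatment at 37 deg C flags inhibition of Vif-driven A3F-eYFP loss in stable HeLa A3F-eYFP/Vif cells seeded overnight beforehand.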
Giardia killer: Small Molecules that selectively kill Giardia lamblia: qHTS; Giardia lamblia trophozoite viability; activity change, % at 7.66 µM, hits read low; hit rate 0.15% among 340,000; in the data active means activity change below about -80%; inconclusive means between about -30% and that limit;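 further: parasites exposed to compound for two days anaerobically before the ATP read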
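Killing of trophozoites was scored by loss of ATP luminescence after a 48 hrs anaerobic exposure to compounds at 37 deg C, using 100 cells per well.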
IL1B secr inh: qHTS for Inhibitors of Inflammasome Signaling: IL-1-beta AlphaLISA Primary Screen | THP-1 LPS/ATP IL-1B secretion, AlphaLISA, 16 h; stronger effect = lower value | activity change, % at 57.5 µM | hit rate 4.7% among 360,000; in the data active means activity change below about -50%; inconclusive means mostly about -30% to -49%
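THP-1 cells pretreated 1 hr with compounds (up to 57.5 uM final), then stimulated with LPS (250 ng/mL final) plus ATP (1.25 mM final); secreted IL-1B measured by AlphaLISA after 16 hr, decreased signal indicating inhibition.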
SW480 rereplic: A quantitative high throughput screen for small molecules that induce DNA re-replication in SW480 colon adenocarcinoma cells. Potency, µM (top dose mostly 46.1 µM), most hits filed as activators. AID 624297, 2012. hit rate 1.8% among 340,000. SW480 DNA re-replication, Hoechst DNA content imaging, 48 h; further: nearly all actives have a fitted effect of over 55% in size
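Hoechst fluorescence of nuclei (405 nm excitation, 500-530 nm emission) measured by plate-scanning imager after 48 hr compound exposure at 37 C; re-replication scored as increased number of nuclei with elevated intensity.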
Vif-A3G inh: qHTS for Inhibitors of Vif-A3G Interactions: qHTS. HeLa A3G-eYFP + Vif (tagged APOBEC3G with the HIV-1 protein that degrades it), YFP fluorescence, overnight. Potency, µM (highest dose often 46.1 µM), actives largely listed as inhibitors. hit rate 0.076% among 410,000. AID 602310, 2012; further: nearly all actives have a fitted effect of over 60% in size
Target sequence (Q9HC16 whole entry, looked up): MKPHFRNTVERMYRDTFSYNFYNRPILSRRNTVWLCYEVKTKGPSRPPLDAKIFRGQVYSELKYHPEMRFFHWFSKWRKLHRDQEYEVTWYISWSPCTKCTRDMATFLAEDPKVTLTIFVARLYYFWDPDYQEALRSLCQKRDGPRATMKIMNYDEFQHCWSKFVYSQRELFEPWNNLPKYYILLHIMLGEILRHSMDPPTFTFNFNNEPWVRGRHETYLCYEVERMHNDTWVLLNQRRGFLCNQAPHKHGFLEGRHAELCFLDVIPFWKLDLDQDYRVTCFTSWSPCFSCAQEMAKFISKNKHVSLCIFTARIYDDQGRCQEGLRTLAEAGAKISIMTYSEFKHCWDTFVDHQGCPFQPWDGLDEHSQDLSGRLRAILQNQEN
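Read-out is eYFP fluorescence (Ex 488/Em 500-530) from Vif-expressing HeLa A3G-eYFP cells; more signal means A3G escaped Vif-mediated degradation. Cells plated overnight, compound pinned in, incubated overnight at 37 deg C.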
MCF10A rerep: A quantitative high throughput screen for small molecules that induce DNA re-replication in MCF 10a normal breast cells | MCF 10A DNA re-replication, Hoechst nuclear intensity, 48 h | Potency, µM (titrated, usually from 46.1 µM), actives largely listed as activators | hit rate 2.9% among 350,000 | AID 624296, 2012; further: nearly all actives have a fitted effect of over 50% in size
Of the large screens only hits and unclear results are named; the others gave an inactive call; ! = not confirmed by another sample. Unless noted, the call rests on the fitted dose curve; in most records, active means well fitted curve in the direction sought with a large enough effect; inconclusive means small, poorly fitted or top-dose-only effect, or another doubt; inactive means no such curve, though single readings can be large; an effect the other way counts as inactive or inconclusive.

O=C1C2=C(Nc3ccccc3SC2c2ccco2)c2ccccc21 (centres undefined)	MCF10A rerep 16µM
CC(=O)N/C(=C/c1ccccc1)c1sc2ccccc2[n+]1CCCCI	none (no result: Vif-A3F inh, Giardia killer, IL1B secr inh, SW480 rereplic, MCF10A rerep)
CCN(CC)S(=O)(=O)c1cccc(C(=O)/C=C2/N(C)c3ccccc3C2(C)C)c1	IL1B secr inh inconclusive, SW480 rereplic 21µM, MCF10A rerep 18µM
Cc1cc(OCc2cc(C(=O)NCCN3CCCCC3CO)no2)cc(C)c1Cl (centres undefined)	IL1B secr inh -62, SW480 rereplic inconclusive, MCF10A rerep inconclusive
CCOc1ccc(N(C)S(=O)(=O)c2cc(-c3cc(C)no3)ccc2C)cc1	SW480 rereplic 21µM, MCF10A rerep inconclusive
O=C(Nc1nc(-c2ccccc2)nc2ccccc12)c1ccc(F)cc1	SW480 rereplic inconclusive, MCF10A rerep 18µM
Cc1ccc(CCNC(=O)C(CC(C)C)NS(=O)(=O)c2ccc3c(c2)oc(=O)n3C)cc1 (centres undefined)	none (no result: Giardia killer, IL1B secr inh, SW480 rereplic, MCF10A rerep)
Cc1[nH]c2ccccc2c1C(c1c[nH]c2ccccc12)c1c(C)[nH]c2ccccc12	none (no result: Vif-A3F inh, Giardia killer, IL1B secr inh, SW480 rereplic, MCF10A rerep)
COc1ncnc2sc(-c3ccccc3)cc12	none
COc1ccc(OC)c(CCNC(=O)Cn2ccc3cc(S(=O)(=O)N4CCCCC4)ccc32)c1	none (no result: Giardia killer, IL1B secr inh, SW480 rereplic, MCF10A rerep)
C(=N\NC1=Nc2cccc3cccc1c23)/c1ccccc1	Vif-A3F inh inconclusive, MCF10A rerep inconclusive
N#C/C(=C/c1ccc(C(=O)O)cc1)C(=O)NCc1ccccc1	MCF10A rerep inconclusive
CCn1c(CN2CCN(c3cccc(Cl)c3)CC2)nc2c1c(=O)[nH]c(=O)n2C	none (no result: Giardia killer, IL1B secr inh, SW480 rereplic, MCF10A rerep)
COc1ccc(Cl)cc1NC(=O)CSc1nc(=O)[nH]c2c1CCC2	none (no result: IL1B secr inh, SW480 rereplic, MCF10A rerep)
O=C(C1CCN(S(=O)(=O)c2cc(Cl)ccc2Cl)CC1)N1CCCC1	MCF10A rerep inconclusive
CCCC(C(=O)NC1CCCC1)N(C(=O)c1snc(C(N)=O)c1N)c1ccc(OCC)cc1 (centres undefined)	IL1B secr inh -59, MCF10A rerep inconclusive
Cc1ccc2nc(-c3cccc(Br)c3)cc(C(=O)NCC3CCCO3)c2c1 (centres undefined)	MCF10A rerep 26µM
Cc1cc(C)c(NC(=O)C2CC(=O)N(Cc3ccccc3)C2)c(C)c1 (centres undefined)	SW480 rereplic 16µM
COc1ccc(N2C(=O)CC(N3CCN(c4ccc(Cl)cc4)CC3)C2=O)cc1 (centres undefined)	IL1B secr inh -50.6
CCC(=O)Oc1cc(C(C)(C)C)cc2cc(-c3nc(-c4ccc(OC)cc4OC)no3)c(=O)oc12	none (no result: Giardia killer, IL1B secr inh, SW480 rereplic, MCF10A rerep)
CN1CCC(NCCC(c2ccc(F)cc2)c2ccc(Cl)cc2)CC1 (centres undefined)	IL1B secr inh -103.1, SW480 rereplic inconclusive, Vif-A3G inh inconclusive, MCF10A rerep inconclusive
Nc1ccc2c(c1)C(=O)c1ccc(N)cc1-2	IL1B secr inh -76
CCN(C(=O)Cn1c(C(=O)OC)cc2sccc21)c1cccc(C)c1	none (no result: Giardia killer, IL1B secr inh, SW480 rereplic, MCF10A rerep)
CC(C)(C)n1ncc2c(=O)n(Cc3ccccc3Cl)cnc21	none (no result: Vif-A3F inh, Giardia killer, IL1B secr inh, SW480 rereplic, MCF10A rerep)
COC(=O)[C@@]1(Cc2ccc(F)cc2)[C@@H]2[C@@H](CC(=O)[C@H]2CC(=O)C(=O)N(C)C)CN1C(=O)c1ccccc1	MCF10A rerep inconclusive
O=C(NCCc1ccccc1)c1ccc(Nc2nc3ccccc3n3nnnc23)cc1	none (no result: Giardia killer, IL1B secr inh, SW480 rereplic, MCF10A rerep)
COc1ccc(S(=O)(=O)c2cn(C)c3cc(N4CCCCCC4)c(F)cc3c2=O)cc1	none (no result: Giardia killer, IL1B secr inh, SW480 rereplic, MCF10A rerep)
CC(=O)N1CCc2cc(S(=O)(=O)NC(CC(C)C)C(=O)Nc3ccc(C(C)C)cc3)ccc21 (centres undefined)	none (no result: Giardia killer, IL1B secr inh, SW480 rereplic, MCF10A rerep)
COc1ccc2sc(N(CCCN(C)C)C(=O)c3ccc(S(=O)(=O)N4CCCc5ccccc54)cc3)nc2c1	IL1B secr inh -83, SW480 rereplic inconclusive, MCF10A rerep inconclusive
COc1cccc(NC(=O)CN(C)C(=O)/C=C/c2cn(Cc3ccccc3)nc2-c2cccnc2)c1	IL1B secr inh inconclusive, SW480 rereplic 15µM, MCF10A rerep inconclusive
C=CCn1c(-c2ccc(OC)cc2)csc1=Nc1c(C)n(C)n(-c2ccccc2)c1=O	none
N#C/C(=C/c1ccc(Sc2nc3ccccc3[nH]2)o1)c1ccccc1F	IL1B secr inh -96, SW480 rereplic inconclusive
COc1ccc(OC)c(S(=O)(=O)NCc2ccc3c(c2)CCN3C(=O)c2cccc(C)c2)c1	none (no result: Giardia killer, IL1B secr inh, SW480 rereplic, MCF10A rerep)
Clc1ccc(Cn2cc3c(n2)-c2cc4ccccc4n2C3)cc1	none (no result: Vif-A3F inh, IL1B secr inh, SW480 rereplic, MCF10A rerep)
S=c1[nH]nc(-c2ccccc2)n1/N=C/c1ccc(Cl)cc1	none
Oc1c(C(Nc2ccccn2)c2cccnc2)cc(Cl)c2cccnc12 (centres undefined)	SW480 rereplic 6.51µM, MCF10A rerep 23.1µM
O=C(CC(O)(c1ccccc1)C(F)(F)C(F)F)c1cccs1 (centres undefined)	none
O=c1/c(=C/c2ccco2)sc2n1CN(c1ccccc1)CN=2	none
O=C(Nc1ccc(Cl)c(Cl)c1)Oc1ccc(NC(=O)c2ccco2)cc1	IL1B secr inh -88.2, MCF10A rerep inconclusive
COC(=O)c1sc(N2C(=O)c3oc4ccccc4c(=O)c3C2c2ccc(O)cc2)nc1C (centres undefined)	none (no result: Giardia killer, IL1B secr inh, SW480 rereplic, MCF10A rerep)
Cc1ccc(C(=O)N2c3ccc(C)cc3C(C)(c3ccccc3)CC2(C)C)cc1 (centres undefined)	none (no result: Giardia killer, IL1B secr inh, SW480 rereplic, MCF10A rerep)
COc1cccc(/C=C2\SC(=S)N(CCCC(=O)N3CCCCC3CCO)C2=O)c1 (centres undefined)	IL1B secr inh -70, MCF10A rerep inconclusive

High-throughput results deposited in PubChem BioAssay by National Center for Advancing Translational Sciences (NCATS).
